# Reference: PubChem BioAssay AID1233 (SRMLSC, 2008)
# Entries with a potency or affinity are not part of this list. Active and inactive are the calls of the source.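 The calls were made as follows: active = a dose-response curve fit returns a half-maximal inhibitory concentration, extrapolated values included; inactive = the fit returns no such concentration.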
# Target: HMG-CoA reductase [Enterococcus faecalis] (UniProt Q9FD70)
# Assay: inhibitors of E. faecalis class II HMGR, confirmation, biochemical, Enterococcus faecalis (AID 1233)
# Conditions: purified E. faecalis HMGR, NADPH absorbance 340 nm kinetics; series mostly up to 100 µM
row,Structure (SMILES),outcome
1,Cc1cccc(-n2nc(C)cc2N)c1,inactive
2,O=C(Cn1ncc2ccccc21)N1CCN(c2cccc(C(F)(F)F)c2)CC1,inactive
3,CCN1C(=O)/C(=C/c2cn(C)nc2C)SC1=S,inactive
4,CCCCOC(=O)NCN1C(=O)C2C3C=CC(C3)C2C1=O (centres undefined),inactive
5,CN(C(=O)c1cc2ccccc2oc1=O)C1(C)CCS(=O)(=O)C1 (centres undefined),inactive
6,O=C(CN1CCN(c2ncc(C(F)(F)F)cc2Cl)CC1)NC(=O)NCc1ccccc1,inactive
7,COc1cc(/C=C2/C(=O)ON=C2C)ccc1OCc1cccc(F)c1,inactive
8,COc1ccc(/C=C/C(=O)NC(=S)NNC(=O)c2cccnc2)cc1OC,inactive
9,CC(=O)Nc1ccc2c(c1)OCCO2,inactive
10,Cc1ccccc1NC(=S)NCc1ccc2c(c1)cc(C)n2C,inactive
11,O=C(NCCCN1CCOCC1)c1cn(-c2ccccc2)nc1-c1cccs1,inactive
12,Cc1cc(N2C(=O)C(O)=C(C(=O)c3ccco3)C2c2cccnc2)no1 (centres undefined),inactive
13,CCN(CC)S(=O)(=O)c1ccc(C(=O)Nc2c3c(nn2C(C)(C)C)CS(=O)(=O)C3)cc1,inactive
14,CCOc1ccccc1C(=O)NC1CCN(Cc2nnnn2C2CCCC2)CC1,inactive
15,CS(=O)(=O)N1CCc2cc(S(=O)(=O)N3CCCCC3)ccc21,inactive
16,Cc1ccc(Cc2cncc(O)c2)cc1S(=O)(=O)O,inactive
17,CCN(CC)CCNC(=O)C(=O)NCC1OCCN1C(=O)c1ccc2c(c1)OCO2 (centres undefined),inactive
18,Cc1cc(C)nc(N/N=C2/CCCC/C2=C\c2ccccc2)n1,inactive
19,COc1ccc2c(C)cc(=S)[nH]c2c1,inactive
